High-throughput results: PubChem, NMMLSC
Rows were chosen to be rich in hits. Some 2.5% of all compounds tested hit in one or more screens of this group.
MEKK3 PB1 HTS – raises or lowers MEK5 binding to the human MEKK3 PB1 domain; binding response (% of control), % at 10 µM; actives 1.4% (n = 290,000); AID 1529; bead-based flow cytometry, Alexa488-MEK5 binding to MEKK3; actives lie on both sides; 0 = blocked by unlabeled MEK5, 100 = vehicle;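 active = binding response more than 3 SD above or below the average of its plate-row segment, actives on both sides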;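 note: Alexa488 bead fluorescence after subtracting the streptavidin-only scavenger bead signal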
Target sequence (Q99759 whole entry, looked up, the tested form may be a part): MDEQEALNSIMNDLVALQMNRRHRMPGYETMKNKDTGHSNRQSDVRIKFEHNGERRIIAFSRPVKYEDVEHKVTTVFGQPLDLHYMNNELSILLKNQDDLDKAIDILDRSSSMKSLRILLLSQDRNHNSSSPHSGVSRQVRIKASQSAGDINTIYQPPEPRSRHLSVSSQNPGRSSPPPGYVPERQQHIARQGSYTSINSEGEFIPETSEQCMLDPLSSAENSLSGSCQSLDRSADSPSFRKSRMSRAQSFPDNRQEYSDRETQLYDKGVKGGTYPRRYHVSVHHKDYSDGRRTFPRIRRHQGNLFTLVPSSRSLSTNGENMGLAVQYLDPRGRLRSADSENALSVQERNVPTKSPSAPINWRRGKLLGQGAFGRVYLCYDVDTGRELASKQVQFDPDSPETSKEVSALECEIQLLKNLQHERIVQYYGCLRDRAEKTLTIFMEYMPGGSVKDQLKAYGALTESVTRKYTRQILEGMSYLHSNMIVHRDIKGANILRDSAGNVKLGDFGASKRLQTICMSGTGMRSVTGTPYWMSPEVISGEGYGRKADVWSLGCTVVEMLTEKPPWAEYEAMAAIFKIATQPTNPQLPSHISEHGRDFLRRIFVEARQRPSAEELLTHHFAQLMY
MEKK2 mut-MEK5 – signal of MEK5 binding to mutant human MEKK2 PB1 domain | percent response, % at 10 µM | actives 0.35% (n = 290,000) | AID 1530 | bead flow cytometry, Alexa488-MEK5 binding to MEKK2 mutant; in the data active = percent response above about 24%, passing the limit was not always enough
MEKK2wt PB1 HTS – raises or lowers MEK5 binding to wildtype human MEKK2 PB1 domain; AID 1531; actives 1.1% (n = 290,000); binding response (% of control), % at 10 µM; Q9Y2U5; bead flow cytometry, Alexa488-MEK5 binding to MEKK2 WT; actives lie on both sides; in the data active = binding response below about 67% or above about 130%
GRK2 aptamer HTS – human GRK2 inhibition via aptamer displacement. AID 488847. bead flow cytometry, FAM-aptamer displacement from GRK2. actives 0.59% (n = 330,000). P25098. inhibition of aptamer binding, % at 10 µM;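 active = inhibition of aptamer binding above 40%, roughly 3 SD of noise, on plates passing a quality check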;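 note: median bead fluorescence of bound FAM aptamer so fluorescent compounds give negative values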
MEKK2wt confirm – raises or lowers MEK5 binding to wildtype human MEKK2, retest; shares compounds with MEKK3 PB1 HTS; bead flow cytometry, Alexa488-MEK5 binding to MEKK2 WT; actives lie on both sides; binding response (% of control), % at 10 µM; actives 2.4% (n = 5,900); AID 1892; in the data active = binding response below about 16% or above about 210%; inactive = in between
MEKK2mut confirm – signal of MEK5 binding to mutant human MEKK2, retest; shares compounds with MEKK3 PB1 HTS; bead flow cytometry, Alexa488-MEK5 binding to MEKK2 mutant; percent response, % at 10 µM; actives 2% (n = 5,900); AID 1893; in the data active = percent response mostly above about 71%, no sharp cut-off; inactive = mostly below about 38%;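 note: higher means compound restores mutant binding toward wildtype level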
MEKK3-MEK5 inh – confirmation of inhibitors of MEK5 binding to human MEKK3 | actives 1.8% (n = 5,900) | bead flow cytometry, Alexa488-MEK5 binding to MEKK3; hits give low values | shares compounds with MEKK3 PB1 HTS | AID 1894 | binding response (% of control), % at 10 µM;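 active = binding response below 72% of control, or above a set upper limit, though filed actives all read lower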;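 note: 100% = DMSO only wells and 0% = binding blocked by excess unlabeled MEK5; lower values mean stronger disruption of MEK5 binding to MEKK3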
* marks the source's active call; other numbers are inactive results; · = not tested or not shown; [ ] = dose if it differs, or a comment.

SMILES	MEKK3 PB1 HTS	MEKK2 mut-MEK5	MEKK2wt PB1 HTS	GRK2 aptamer HTS	MEKK2wt confirm	MEKK2mut confirm	MEKK3-MEK5 inh
COc1cc(C(=O)NC(=S)Nc2ccc([N+](=O)[O-])cc2C)cc(OC)c1OC	97	1	98	9	·	·	·
CC1CCCN(C(=O)C2CCN(CCCc3ccccc3)CC2)C1 (stereo not given)	79*[inhibitor]	-5	98	1	99	-2	94
Cc1ccc(C)c(N2CCN(C(=O)Nc3ccc4c(c3)N(C)C(=O)CS4)CC2)c1	104	1	110	3	·	·	·
Cn1nnnc1SCC1=C(C(=O)O)N2C(=O)C(NC(=O)C3CC3c3ccccc3)C2SC1 (stereo not given)	99	-3	102	17	·	·	·
CN1CCN(CC(=O)N2CCn3c4c(c5cc(C6CCCCC6)ccc53)CCCC42)CC1 (stereo not given)	112	84*	253*	0	215*	62	108
CCOC(=O)c1nc2ccccc2nc1C	143*	0	108	4	103	8	102
CC[n+]1c(/C=C/c2c[nH]c3ccccc23)ccc2cc(C)ccc21	87	119*	·	·	163	30	104
CCC(Oc1ccccc1OC)C(=O)Nc1ccc2c(c1)OCO2 (stereo not given)	98	2	99	0	·	·	·
Cn1cnnc1-c1cccc(NC(=O)c2cc(F)c(F)cc2Cl)c1	135*	1	123	0	97	-7	103
O=C(/C=C/c1cccs1)N1CCN(c2ccc(F)cc2)CC1	76	-30	62*[inhibitor]	2	100	0	100
COc1ccc(CC2(C)OC(c3ccc([N+](=O)[O-])cc3)=NN2C(C)=O)cc1 (stereo not given)	92	-15	87	0	·	·	·
Cc1cccc2nc(-c3ccco3)oc(=O)c12	105	0	105	3	·	·	·
COc1ccc(NC(=O)NCCCN2CCC(Cc3ccccc3)CC2)cc1	90	-6	96	0	·	·	·
CC(OC(=O)Cc1c[nH]c2ccccc12)C(=O)c1ccccc1 (stereo not given)	·	·	·	2	·	·	·
CN1CCN(C(=O)/C=C/c2ccc(Cl)cc2)CC1	97	12	109	1	·	·	·
CC(=O)c1ccc(NC(=O)C(C)n2c3ccccc3c3nc(=O)cc(C)n32)cc1 (stereo not given)	44*[inhibitor]	-17	52	1	103	-3	103
CSc1c(CC(=O)Nc2ccccc2Cl)n(Cc2ccccc2)c2ccccc12	97	-4	96	3	·	·	·
NC(=O)NC(=O)Nc1ccccc1Cl	130*	7	125	0	101	-3	95
CC1CC(C(=O)Nc2ccccc2)C(=O)O1 (stereo not given)	·	·	·	4	·	·	·
COc1ccc(N2CCN(C(CNC(=O)C(=O)NCC3CCCO3)c3ccco3)CC2)cc1 (stereo not given)	132*	1	114	2	105	0	102
Cc1ccccc1NC(=O)c1ccc2nc(N3CCOCC3)sc2c1	102	4	104	0	·	·	·
O=C(CCSCc1ccc(Cl)cc1)NC1CCCC1	151*	1	109	3	98	-8	102
COc1cccc(-c2nc(N3CCCC3)c3ccccc3n2)c1O	86	-20	90	0	·	·	·
Cc1ccn2cc(C34CC5CC(CC(C5)C3)C4)nc2c1	99	-4	102	4	·	·	·
Cc1ccc(-c2[nH]c3ccccc3c2SCCN)cc1	105	26	134	0	·	·	·
SMILES	MEKK3 PB1 HTS	MEKK2 mut-MEK5	MEKK2wt PB1 HTS	GRK2 aptamer HTS	MEKK2wt confirm	MEKK2mut confirm	MEKK3-MEK5 inh
CC(CC(=O)N(C)c1c(N)n(Cc2ccccc2)c(=O)[nH]c1=O)c1ccccc1 (stereo not given)	·	·	·	0	·	·	·
NCCSc1c(-c2ccc(F)cc2)[nH]c2ccccc12	94	1	107	0	·	·	·
Cc1ccc2nc(N(CCCN(C)C)C(=O)CCc3ccccc3)sc2c1	139*	5	137	0	139	12	102
NS(=O)(=O)c1ccc(NC(=O)CSc2ccccc2)cc1	94	-8	88	0	·	·	·
CCNC(=O)N(CC)C[C@H]1N[C@@](Cc2ccccc2)(C(=O)OC)[C@H]2C(=O)N(C)C(=O)[C@@H]12	·	·	·	0	·	·	·
Cc1ccc(OC(C)C(=O)N(C)c2ccccc2)c([N+](=O)[O-])n1 (stereo not given)	·	·	·	13	·	·	·
Cc1onc(-c2c(F)cccc2Cl)c1C(=O)OCC(=O)NC1CC1	70*[inhibitor]	-2	90	1	98	-3	102
O=C(COc1ccccc1[N+](=O)[O-])N/N=C/c1ccc(O)cc1	136*	0	102	0	103	1	105
COc1ccccc1N1CCN(C(=O)c2cccc(S(=O)(=O)NCc3cccnc3)c2)CC1	·	·	·	0	·	·	·
Cn1nc(-c2ccc(Cl)cc2)c2cc(C(=O)NCCN3CCOCC3)sc21	113	9	136*	0	127	14	109
CCN(C[C@H]1N[C@@](CC)(C(=O)OC)[C@H]2C(=O)N(Cc3ccccc3)C(=O)[C@@H]12)C(=O)c1ccc(C(C)(C)C)cc1	·	·	·	0	·	·	·
CCCCOc1ccc(C2C(C(=O)c3ccc(C)o3)=C(O)C(=O)N2CC2CCCO2)cc1 (stereo not given)	107	2	104	0	·	·	·
CCN(CC)c1ccc(C=Nc2ccc(C#N)cc2)c(O)c1	101	-36	67*[inhibitor]	3	101	5	106
CCN1CCN(Cc2ccc(NC(=O)c3ccc(C)c(NC(=O)c4nccnc4N)c3)cc2C(F)(F)F)CC1	107	9	113	0	·	·	·
CCOCCCNC(=O)CN1C(=O)c2ccccc2Sc2ncccc21	103	2	100	1	·	·	·
NS(=O)(=O)c1ccc(NC(=O)c2ccc(-c3ccccc3)cc2)cc1	99	-8	94	·	·	·	·
CCCCC1(Cc2ccc(OC)c([N+](=O)[O-])c2)C(=O)N(c2ccccc2)N(c2ccccc2)C1=O	113	4	107	3	·	·	·
Cc1ccc(S(=O)(=O)N(CC(=O)Nc2ccc(Cl)c([N+](=O)[O-])c2)C2CCCCC2)cc1	107	27	146*	2	132	20	106
CCc1ccc(C(=O)NCc2ccc(Cl)cc2)cc1	71*[inhibitor]	-1	97	0	98	-1	102
Cc1c(N2C(=O)C(=O)/C(=C(/O)c3ccc(Cl)cc3)C2c2ccccc2)c(=O)n(-c2ccccc2)n1C (stereo not given)	135*	0	105	0	97	-5	96
CCn1c(SCC(=O)OC)nc2sc3c(c2c1=O)CC(C)(C)OC3	101	3	104	2	·	·	·
[O-]/C(=C(\C(=S)Nc1ccc(SC(F)F)cc1)[n+]1ccccc1)c1cc(Cl)ccc1Cl	102	-5	58*[inhibitor]	2	97	-4	103
